This is an account of results in ChEMBL document CHEMBL1961873, “Compounds: GSK PKIS; Assays: Nanosyn kinase panel” (2012).

What is called inhibition is the drop in the measured response relative to a control, in per cent.

SMILES strings stand for the structures.

Sequence of Serine/threonine-protein kinase MARK2 (Homo sapiens) (Q7KZI7 whole entry): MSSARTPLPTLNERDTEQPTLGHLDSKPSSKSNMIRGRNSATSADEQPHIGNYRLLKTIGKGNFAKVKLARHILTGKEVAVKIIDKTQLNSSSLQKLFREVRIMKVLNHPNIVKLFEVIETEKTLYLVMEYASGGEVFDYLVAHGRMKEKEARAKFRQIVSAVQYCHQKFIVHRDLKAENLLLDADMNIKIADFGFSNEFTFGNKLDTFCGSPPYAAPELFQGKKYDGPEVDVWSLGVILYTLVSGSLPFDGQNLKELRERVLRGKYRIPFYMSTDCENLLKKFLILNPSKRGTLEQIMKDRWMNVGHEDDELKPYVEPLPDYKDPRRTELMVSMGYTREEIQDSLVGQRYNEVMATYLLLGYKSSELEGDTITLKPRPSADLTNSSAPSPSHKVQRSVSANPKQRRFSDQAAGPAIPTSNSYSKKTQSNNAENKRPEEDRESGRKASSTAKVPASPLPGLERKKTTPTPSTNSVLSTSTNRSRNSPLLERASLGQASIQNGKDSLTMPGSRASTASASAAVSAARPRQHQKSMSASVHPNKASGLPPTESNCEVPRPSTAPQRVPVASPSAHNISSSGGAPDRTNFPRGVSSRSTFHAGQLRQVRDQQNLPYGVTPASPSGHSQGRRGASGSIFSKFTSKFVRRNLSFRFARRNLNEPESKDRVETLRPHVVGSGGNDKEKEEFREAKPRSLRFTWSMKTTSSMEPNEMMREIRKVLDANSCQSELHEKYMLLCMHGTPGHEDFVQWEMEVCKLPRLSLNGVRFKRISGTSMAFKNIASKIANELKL

The assay has as its target Serine/threonine-protein kinase MARK2 (Homo sapiens) (UniProt Q7KZI7). The note with it: at 1 µM.
With `CCS(=O)(=O)c1ccc(OC)c(Nc2ncc(-c3cccc(-c4ccccc4F)c3)o2)c1`, the inhibition is 0.68%.
For `C/C(Nc1ccc(S(N)(=O)=O)cc1)=C1/C(=O)Nc2ccccc21` the value was 18.6%; for `CN(C)CCOc1ccc(-c2cc(-c3ccc4c(c3)CCC4=NO)c(-c3ccncc3)o2)cc1`, 0.33%.
`CCc1cccc(CC)c1/C=C/c1cncc(C(=O)NC)c1`: the inhibition came out at 1.59%.
The figure for `COc1ccc2cc(-c3c(-c4ccncc4)nc(-c4ccc(S(C)(=O)=O)cc4C)n3C)ccc2c1` is 1.75%; for `CCS(=O)(=O)c1ccc(OC)c(Nc2ncc(-c3ccccc3Cl)o2)c1` it is -0.17%.
For `COc1cc2ncn(-c3cc(OCCc4ccccc4)c(C(N)=O)s3)c2cc1OC` the value was 2.11%; for `CN1CCN(CCCNc2nc3ccc(Oc4ccc(NC(=O)Nc5cc(C(F)(F)F)ccc5F)cc4)cc3[nH]2)CC1`, 2.75%.
The figure for `Cc1ccc(NC(=O)c2ccoc2)cc1-c1ccc(C(=O)NCC2CC2)cc1` is -0.97%.
Take `COc1ccc2cc(-c3c(-c4ccncc4)nc(-c4ccc([S+](C)[O-])cc4C)n3C)ccc2c1` (centres undefined): the inhibition is -1.74%.
Take `O=C(NCC1CC1)c1ccc(-c2cccc(C(=O)NC3CC3)c2)cc1`: the inhibition was 1.08%.
On to `O=C(Nc1n[nH]c2cc(-c3cc(F)ccc3F)ccc12)C1CC1`, for which the inhibition is -0.47%.
With `COc1cc(N2CCN(C(C)C)CC2)ccc1Nc1nc(Nc2ccc(F)cc2C(=O)NC[C@@H](O)CO)c2cc[nH]c2n1`, the inhibition stood at 1.35%.
Consider `NC(=O)c1cc(-c2ccncc2)cc(-c2ccccc2)c1N`, for which the inhibition was determined as 4.3%.
The figure for `Fc1ccc(-c2ncn(C3CCNCC3)c2-c2ccnc(Oc3ccc4c(c3)OCO4)n2)cc1` is 2.68%.
In the case of `FC(F)(F)c1cccc(Nc2nccc(-c3cnn4nc(-c5ccccc5)ccc34)n2)c1`, the inhibition was 0.61%.
On to `COc1cc2ncn(-c3cc(OCc4ccccc4C(F)(F)F)c(C(C)=O)s3)c2cc1OC`, for which the inhibition was 1.04%.
The figure for `Fc1ccc(-c2ncn(CCCN3CCOCC3)c2-c2ccncc2)cc1` is 2.44%.
The figure for `NS(=O)(=O)c1ccc(Nc2cc(-c3ccc(O)c(F)c3)n[nH]2)cc1` is 7.38%.
The figure for `CN(C)CCCNc1nccc(-c2c(-c3ccc(F)cc3)nn3cc(C(F)(F)F)ccc23)n1` is 2.71%; for `Fc1ccc(-c2c(-c3ccncc3)nc3n2CCS3)cc1` it is 1.79%; for `O=C(Nc1n[nH]c2nc(-c3ccco3)ccc12)C1CC1` it is 0.11%.
Regarding `C[C@@H](Oc1cc(-n2cnc3ccc(OCC4CCN(C)CC4)cc32)sc1C(N)=O)c1ccccc1Cl`, the inhibition worked out at 19.7%.
For `c1ccc(-c2n[nH]cc2-c2ccnc(-c3ccc(OCCN4CCOCC4)cc3)c2)nc1` the value was 6.97%; for `O=C1Nc2ccccc2/C1=C/Nc1ccc(-n2cncn2)cc1`, 10.2%.
The figure for `c1ccc(Oc2ccc(Nc3ncc(-c4ccccc4)o3)cc2)cc1` is 0.42%; for `CCN(CC)Cc1ccc(Nc2nccc(-c3cnn4ncccc34)n2)cc1` it is 16.2%; for `Cc1ccc(C(=O)NC(C)C)cc1-c1ccc(C(=O)NCC2CC2)cc1` it is 2.12%.
For `COc1cc2ncn(-c3cc(OCc4cccs4)c(C(N)=O)s3)c2cc1OC` the value was 2.32%.
Turning to `O=C(Nc1ccc(Oc2ccc3[nH]c(NC(=O)c4ccccc4)nc3c2)cc1)Nc1cc(C(F)(F)F)ccc1F`, the inhibition is 1.49%.
Turning to `COc1ccc(-c2ccc3c(NC(=O)C4CC4)n[nH]c3n2)cc1`, the inhibition was -0.61%.
For `COc1cc(Nc2ncc3c(C)nc(-c4cccc(C(F)(F)F)c4)n3n2)cc(OC)c1OC` the value was 3.54%; for `Fc1ccc(-c2ncn(C3CCNCC3)c2-c2ccnc(Oc3ccc(F)c(F)c3)n2)cc1`, 1.71%; for `NS(=O)(=O)c1ccc(N/N=C2\C(=O)Nc3ccc(C(=O)NCCCn4ccnc4)cc32)cc1`, 9.93%.
